A short description of assay [1]: qHTS assay to identify aromatase inhibitors - cell viability counter screen (AID 743084;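 also: cells stimulated with testosterone during compound exposure; nearly all actives have a fitted effect of over 55% in size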; also: potency is read from the fitted curve at half-maximal effect). (qHTS replaces the single test concentration by a dilution series.)
The nature of assay [2]: qHTS assay for small molecule agonists of the antioxidant response element (ARE) signaling pathway - cell viability counter screen (AID 743203; calls by dose curve; also: nearly all actives have a fitted effect of over 55% in size; also: potency is read from the fitted curve at half-maximal effect). The method, boiled down:
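Luminescence read-out (CellTiter-Glo, 30 min at room temperature) measured cell viability in the same wells as the ARE beta-lactamase reporter. HepG2 ARE-bla cells were treated with compounds for 16 hrs at 37C/5% CO2.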

A short description of assay [3]: qHTS assay for small molecule activators of the heat shock response signaling pathway - cell viability counter screen (AID 743209). Also: nearly all actives have a fitted effect of over 50% in size. Also: potency is read from the fitted curve at half-maximal effect. The method, boiled down: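 HSE-bla HeLa; 1500 cells/well; overnight 37 C, 5% CO2; compound 5 h 37 C; LiveBLAzer B/G substrate 2.5 h RT; CellTiter-Glo 30 min RT; luminescence.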
For assay [4], the target named is Peroxisome proliferator-activated receptor gamma (Homo sapiens) (UniProt P37231). Briefly: qHTS assay to identify small molecule agonists of the peroxisome proliferator-activated receptor gamma (PPARg) signaling pathway (AID 743094; active = well fitted activation curve with a large enough effect in the signal ratio in the repeat runs, not every such curve was filed as active; the % refers to the signal ratio). The method, boiled down:
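HEK293H PPARg-bla cells, 5 h settle at 37C/5% CO2; compound (DMSO) 17 h, 37C; B/G FRET substrate 1 h RT; fluorescence intensity read-out. qHTS format.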

For assay [5] the target is unchanged. Briefly: qHTS assay to identify small molecule antagonists of the peroxisome proliferator-activated receptor gamma (PPARg) signaling pathway (AID 743191; calls by dose curve; also: nearly all actives have a fitted effect of over 30% in size; also: potency is read from the fitted curve at half-maximal effect). In a few lines: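 Beta-lactamase reporter under UAS control in HEK293H PPARg-bla cells; compound treatment 17 h at 37C. Read-out: fluorescence intensity after 1 h room-temperature incubation with LiveBLAzer B/G FRET substrate.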

Assay [6] can be described thus: qHTS assay to identify small molecule that activate the aryl hydrocarbon receptor (AhR) signaling pathway - cell viability counter screen (AID 743086). Also: nearly all actives have a fitted effect of over 45% in size. Also: potency is read from the fitted curve at half-maximal effect. In a few lines:
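Cytotoxicity counter screen: CellTiter-Fluor signal (30 min, 37 C) in 4000 HepG2 cells/well carrying the DRE-luciferase reporter, following 24 h compound exposure at 37 C.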

Assay [7] can be described thus: qHTS assay to identify small molecule antagonists of the peroxisome proliferator-activated receptor gamma (PPARg) signaling pathway - cell viability counter screen (AID 743194). Also: nearly all actives have a fitted effect of over 55% in size. Also: potency is read from the fitted curve at half-maximal effect. The following applies: Potency: co-treated with 50 nM rosiglitazone unless noted. The method, boiled down:
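Viability was measured as CellTiter-Glo luminescence in GeneBLAzer PPARg UAS-bla HEK293H cells. These cells had been exposed 17 h at 37 C to compounds together with rosiglitazone at 50 nM final, with the beta-lactamase readout taken in the same wells.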

Assay [8] can be described thus: qHTS assay for small molecule activators of the heat shock response signaling pathway (AID 743210; active = well fitted activation curve with a large enough effect in the signal ratio in the repeat runs, with a control signal flat, not every such curve was filed as active; the % refers to the signal ratio;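 also: HeLa cells with beta-lactamase reporter driven by heat shock elements; series mostly up to about 63 µM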). In a few lines: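 Fluorescence from a cleaved B/G FRET substrate (2.5 h, room temp) reports HSE-driven beta-lactamase in HeLa cells treated 5 h at 37 C with DMSO-dissolved compounds.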
Assay [9] can be described thus: qHTS assay for small molecule agonists of the antioxidant response element (ARE) signaling pathway (AID 743202; active = well fitted activation curve with a large enough effect in the signal ratio in the repeat runs, not every such curve was filed as active; the % refers to the signal ratio; also: potency is read from the fitted curve at half-maximal effect). The method, boiled down: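 Beta-lactamase reporter activity, read as fluorescence intensity, reflects ARE/Nrf2 pathway induction in HepG2 cells after 16 h compound exposure at 37 C; substrate loading was 2 h at room temperature.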
Assay [10] has as its target Aryl hydrocarbon receptor (Homo sapiens) (UniProt P35869). Briefly: qHTS assay to identify small molecule that activate the aryl hydrocarbon receptor (AhR) signaling pathway (AID 743085).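 Also: HG2L7.5c1 human HepG2 liver cells with stably integrated DRE-driven firefly reporter; series mostly up to about 70 µM; nearly all actives have a fitted effect of over 15% in size.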 In a few lines: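 Stably transfected human liver carcinoma cells (HG2L7.5c1; 20 DRE-firefly luciferase) were incubated 5 h, dosed, and kept 24 h at 37C. Agonism was scored from increased luciferase luminescence.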

Experimental findings from PubChem BioAssay (Tox21) are described below.

“And” between values parts separate entries of the source, which are not always exact repeats. Equal entries are not always repeated. Inconclusive results are not listed. The source made the active and inactive calls. Unless noted, calls follow the shape of the dose curve; as a rule, active = well fitted curve in the direction sought with a large enough effect in the repeat runs; inconclusive = weak or mixed curves; inactive = no such curve, though single readings can be large; an effect the other way counts as inactive or inconclusive.

Sequence of Peroxisome proliferator-activated receptor gamma (Homo sapiens) (P37231 whole entry, looked up): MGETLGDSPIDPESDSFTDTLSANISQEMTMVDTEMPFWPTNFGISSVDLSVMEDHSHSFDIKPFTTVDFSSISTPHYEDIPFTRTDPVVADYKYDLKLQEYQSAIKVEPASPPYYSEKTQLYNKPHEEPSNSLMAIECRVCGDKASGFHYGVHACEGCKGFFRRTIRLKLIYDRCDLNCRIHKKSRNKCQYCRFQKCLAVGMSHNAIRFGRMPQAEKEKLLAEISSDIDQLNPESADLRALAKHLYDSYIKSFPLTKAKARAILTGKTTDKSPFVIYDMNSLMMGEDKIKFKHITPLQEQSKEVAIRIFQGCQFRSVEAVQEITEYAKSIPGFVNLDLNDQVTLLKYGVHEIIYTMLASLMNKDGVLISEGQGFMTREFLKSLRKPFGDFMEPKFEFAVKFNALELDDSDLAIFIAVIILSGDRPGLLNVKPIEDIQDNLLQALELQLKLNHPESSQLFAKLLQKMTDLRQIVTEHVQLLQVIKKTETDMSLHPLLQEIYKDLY
Sequence of Aryl hydrocarbon receptor (Homo sapiens) (P35869 whole entry, looked up): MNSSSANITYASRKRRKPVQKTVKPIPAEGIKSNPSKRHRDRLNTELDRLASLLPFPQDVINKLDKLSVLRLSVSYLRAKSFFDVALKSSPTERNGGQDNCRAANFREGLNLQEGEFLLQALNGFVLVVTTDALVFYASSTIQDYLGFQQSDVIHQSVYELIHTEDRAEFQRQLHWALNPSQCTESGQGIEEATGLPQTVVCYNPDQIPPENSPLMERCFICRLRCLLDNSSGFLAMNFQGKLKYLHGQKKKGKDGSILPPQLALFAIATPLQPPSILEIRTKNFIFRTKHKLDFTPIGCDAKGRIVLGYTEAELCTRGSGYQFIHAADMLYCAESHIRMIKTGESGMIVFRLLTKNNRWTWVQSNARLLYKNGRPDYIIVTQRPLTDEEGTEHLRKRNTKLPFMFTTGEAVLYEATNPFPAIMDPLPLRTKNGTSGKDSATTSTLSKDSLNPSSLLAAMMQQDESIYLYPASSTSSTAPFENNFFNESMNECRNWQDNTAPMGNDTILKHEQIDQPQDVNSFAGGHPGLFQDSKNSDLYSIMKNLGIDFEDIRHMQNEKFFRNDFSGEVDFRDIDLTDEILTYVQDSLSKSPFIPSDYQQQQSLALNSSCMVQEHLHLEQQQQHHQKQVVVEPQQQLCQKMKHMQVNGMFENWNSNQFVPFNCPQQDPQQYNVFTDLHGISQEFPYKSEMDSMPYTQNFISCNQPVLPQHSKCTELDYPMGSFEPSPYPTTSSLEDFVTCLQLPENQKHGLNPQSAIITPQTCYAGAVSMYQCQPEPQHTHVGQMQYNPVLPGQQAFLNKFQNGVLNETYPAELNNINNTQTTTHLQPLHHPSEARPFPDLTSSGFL

Regarding `CCCCCCCCCCCCCCCCCCn1cc[n+](C)c1`, the Potency in assay [1] was 21.6 µM (active); in assay [2], 15.3 µM (active); in [3], 43.4 µM (active).

`CCCN(CCC)CCc1c[nH]c2ccccc12`: the Potency entry in assay [1], in [4], in assay [5], in assay [2] and in [3] was “inactive” in each case.

As for `O=C(NC(=O)c1c(F)cccc1F)Nc1cc(Cl)c(OC(F)(F)C(F)F)c(Cl)c1`, the Potency entry in [1], in assay [6], in assay [5], in assay [7], in assay [2] and in [3] was “inactive” each time. For the same molecule, in assay [8], the Potency result was “inactive”.

Regarding `O=CC(Br)(Br)Br`, the Potency in [1] is 6.84 µM (active); in assay [6] it was 48.4 µM (active); in assay [9], 1.72 µM (active); in assay [2] it was 54.3 µM (active); in [3], 6.14 µM (active).

In the case of `CC(C)(C)c1ccc(CSc2cnn(C(C)(C)C)c(=O)c2Cl)cc1`, the Potency entry in assay [1], in [6] and in assay [8] was “inactive” throughout. The Potency in assay [2] was 24.3 µM (active).

For the molecule `CCCN(CCC)c1c([N+](=O)[O-])cc(S(N)(=O)=O)cc1[N+](=O)[O-]`, the Potency in assay [1] was 32.7 µM (active); in [6], 44.4 µM (active); in [5], 37 µM (active); in [7], 58.6 µM (active); in assay [2] it was 29.1 µM (active).

With `CC1(C)CC/C(=C/c2ccc(Cl)cc2)C1(O)Cn1cncn1` (stereo not drawn), the Potency entry in assay [1], in [6] and in assay [7] was “inactive” each time.

For `COC(=O)N(C(=O)N1CO[C@@]2(C(=O)OC)Cc3cc(Cl)ccc3C2=N1)c1ccc(OC(F)(F)F)cc1`, the Potency result in [1], in assay [6], in [2] and in assay [3] was “inactive” in each case.

As to `O=[N+]([O-])c1ccc2ccc3cccc4ccc1c2c34`, the Potency entry in [1], in [6], in assay [7], in assay [2], in assay [3] and in [8] was “inactive” in each case.

Take `Cc1c(Cl)c(=O)oc2cc(OP(=O)(OCCCl)OCCCl)ccc12`: the Potency entry in assay [6], in assay [4], in assay [5], in assay [7], in assay [9] and in assay [2] was “inactive” each time. Also, the Potency entry in assay [3] and in [8] was “inactive” throughout.

Consider `ClC1=C(Cl)[C@]2(Cl)[C@@H]3[C@@H]4C[C@@H]([C@H]5O[C@@H]45)[C@@H]3[C@@]1(Cl)C2(Cl)Cl`, for which the Potency result in [10], in [6] and in assay [4] was “inactive” in each case. The Potency in [7] is 43.6 µM (active); in assay [2] it was 54.5 µM (active); in assay [3], 48.9 µM (active).

With `Cn1cc(C2=C(c3cn(C4CCN(Cc5ccccn5)CC4)c4ccccc34)C(=O)NC2=O)c2ccccc21`, the Potency entry in assay [6], in assay [2] and in [3] was “inactive” each time.

As for `Oc1cc(Cl)c(Cl)c(Cl)c1`, the Potency result in assay [6] was “inactive”.

For `ClC1=C(Cl)C2(Cl)C3C(Cl)C(Cl)CC3C1(Cl)C2(Cl)Cl` (stereo not drawn), the Potency result in assay [6] is “inactive”. In addition, the Potency in [2] is 61.1 µM (active); in assay [3], 21.8 µM (active) and 38.9 µM (active).

Turning to `c1ccc2c(c1)OCC(C1=NCCN1)O2` (stereo not drawn), the Potency entry in assay [10], in assay [7], in [2] and in assay [3] was “inactive” each time. Besides, the Potency in assay [9] was 13.3 µM (active).
